Experimental data reported in PubChem BioAssay.
Active and inactive are the calls of the source.

Tests used:
[1] = test system: PRMT1 (protein arginine N-methyltransferase 1); test: PRMT1 binders on small-molecule microarrays, primary screen, biochemical, small-molecule microarray, 635 nm fluorescence (AID 1088); conditions: small-molecule microarray binding, higher = more signal;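 also: binding of Prmt1 protein to compounds spotted on small-molecule microarray slides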
[2] = yeast growth modulation, basal conditions, primary screen, YJM789 clinical isolate, OD600, 24 h (AID 1089);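 also: growth of clinical yeast isolate S. cerevisiae YJM 789 seeded 1000 cells per well; test concentration not given here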; conditions: S. cerevisiae YJM789 growth, higher = more signal, called active from +8 up or from −8 down
[3] = fission yeast growth modulation, primary screen, strain 972, OD600, 24 h, no modulator (AID 1090);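 also: basal condition with compound alone and no growth modifier present; test concentration not given here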; conditions: S. pombe 972 growth, higher = more signal, called active from +8 up or from −8 down
[4] = S. cerevisiae growth modulation with rapamycin, primary screen, strain BY4716, OD600, 96 h (AID 1091); conditions: higher = more signal, called active from +8 up or from −8 down; also: test concentration not given here
[5] = molecular target: Torsin-1A-interacting protein 2 (Homo sapiens) (UniProt Q8NFQ8); test: LULL1 binders on small-molecule microarray, primary screen, cell lysate, human LULL1 lysate, 635/667 nm fluorescence (AID 1092); conditions: hLULL1 lysate binding, 635 nm fluorescence, higher = more signal;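 also: probe is lysate of COS7 cells overexpressing human LULL1; score merges per-feature 667 nm fluorescence with signal-to-noise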
Sequence of Torsin-1A-interacting protein 2 (Homo sapiens) (Q8NFQ8 whole entry, looked up): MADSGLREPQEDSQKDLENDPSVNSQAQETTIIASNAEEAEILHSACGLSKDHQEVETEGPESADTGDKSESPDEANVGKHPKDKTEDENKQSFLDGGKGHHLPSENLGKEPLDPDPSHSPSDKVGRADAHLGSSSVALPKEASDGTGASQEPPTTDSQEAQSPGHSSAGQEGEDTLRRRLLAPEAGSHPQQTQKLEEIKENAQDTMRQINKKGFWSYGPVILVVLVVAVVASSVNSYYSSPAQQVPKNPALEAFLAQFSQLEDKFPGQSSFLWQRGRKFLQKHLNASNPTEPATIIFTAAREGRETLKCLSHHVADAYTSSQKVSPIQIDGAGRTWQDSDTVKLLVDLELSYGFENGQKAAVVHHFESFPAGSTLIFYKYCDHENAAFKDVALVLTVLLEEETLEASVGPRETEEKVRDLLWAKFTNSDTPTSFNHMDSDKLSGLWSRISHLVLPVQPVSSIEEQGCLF

[6] = E. coli growth modulation, two-sided OD650, primary screen, E. coli filamentation project, strain DRC41, 24 h (AID 1093); conditions: OD650, 24 h, higher = more signal, called active from +8 up or from −8 down;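 also: MC1000 strain lacking acrAB efflux and sulA so SOS filamentation is blocked; test concentration not given here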
[7] = small-molecule microarray binders of probe aLefty2, primary screen, biochemical, biotinylated probe, 635/667 nm fluorescence (AID 1094); conditions: higher = more signal;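 also: score merges spot fluorescence near 667 nm with spot signal-to-noise ratio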
[8] = test system: Noggin (protein binding on small-molecule microarray); test: Noggin binders on small-molecule microarray, primary screen, biochemical, 635/667 nm fluorescence (AID 1095); conditions: 635 nm fluorescence, higher = more signal;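 also: score merges 667 nm feature fluorescence with signal to noise over triplicate slides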
[9] = molecular target: Neurogenic locus notch homolog protein 3 (Homo sapiens) (UniProt Q9UM47); test: NOTCH3 binders on small-molecule microarray, primary screen, biochemical, 635/667 nm fluorescence (AID 1096); conditions: NOTCH3 binding, 635 nm fluorescence, higher = more signal
Sequence of Neurogenic locus notch homolog protein 3 (Homo sapiens) (Q9UM47 whole entry, looked up): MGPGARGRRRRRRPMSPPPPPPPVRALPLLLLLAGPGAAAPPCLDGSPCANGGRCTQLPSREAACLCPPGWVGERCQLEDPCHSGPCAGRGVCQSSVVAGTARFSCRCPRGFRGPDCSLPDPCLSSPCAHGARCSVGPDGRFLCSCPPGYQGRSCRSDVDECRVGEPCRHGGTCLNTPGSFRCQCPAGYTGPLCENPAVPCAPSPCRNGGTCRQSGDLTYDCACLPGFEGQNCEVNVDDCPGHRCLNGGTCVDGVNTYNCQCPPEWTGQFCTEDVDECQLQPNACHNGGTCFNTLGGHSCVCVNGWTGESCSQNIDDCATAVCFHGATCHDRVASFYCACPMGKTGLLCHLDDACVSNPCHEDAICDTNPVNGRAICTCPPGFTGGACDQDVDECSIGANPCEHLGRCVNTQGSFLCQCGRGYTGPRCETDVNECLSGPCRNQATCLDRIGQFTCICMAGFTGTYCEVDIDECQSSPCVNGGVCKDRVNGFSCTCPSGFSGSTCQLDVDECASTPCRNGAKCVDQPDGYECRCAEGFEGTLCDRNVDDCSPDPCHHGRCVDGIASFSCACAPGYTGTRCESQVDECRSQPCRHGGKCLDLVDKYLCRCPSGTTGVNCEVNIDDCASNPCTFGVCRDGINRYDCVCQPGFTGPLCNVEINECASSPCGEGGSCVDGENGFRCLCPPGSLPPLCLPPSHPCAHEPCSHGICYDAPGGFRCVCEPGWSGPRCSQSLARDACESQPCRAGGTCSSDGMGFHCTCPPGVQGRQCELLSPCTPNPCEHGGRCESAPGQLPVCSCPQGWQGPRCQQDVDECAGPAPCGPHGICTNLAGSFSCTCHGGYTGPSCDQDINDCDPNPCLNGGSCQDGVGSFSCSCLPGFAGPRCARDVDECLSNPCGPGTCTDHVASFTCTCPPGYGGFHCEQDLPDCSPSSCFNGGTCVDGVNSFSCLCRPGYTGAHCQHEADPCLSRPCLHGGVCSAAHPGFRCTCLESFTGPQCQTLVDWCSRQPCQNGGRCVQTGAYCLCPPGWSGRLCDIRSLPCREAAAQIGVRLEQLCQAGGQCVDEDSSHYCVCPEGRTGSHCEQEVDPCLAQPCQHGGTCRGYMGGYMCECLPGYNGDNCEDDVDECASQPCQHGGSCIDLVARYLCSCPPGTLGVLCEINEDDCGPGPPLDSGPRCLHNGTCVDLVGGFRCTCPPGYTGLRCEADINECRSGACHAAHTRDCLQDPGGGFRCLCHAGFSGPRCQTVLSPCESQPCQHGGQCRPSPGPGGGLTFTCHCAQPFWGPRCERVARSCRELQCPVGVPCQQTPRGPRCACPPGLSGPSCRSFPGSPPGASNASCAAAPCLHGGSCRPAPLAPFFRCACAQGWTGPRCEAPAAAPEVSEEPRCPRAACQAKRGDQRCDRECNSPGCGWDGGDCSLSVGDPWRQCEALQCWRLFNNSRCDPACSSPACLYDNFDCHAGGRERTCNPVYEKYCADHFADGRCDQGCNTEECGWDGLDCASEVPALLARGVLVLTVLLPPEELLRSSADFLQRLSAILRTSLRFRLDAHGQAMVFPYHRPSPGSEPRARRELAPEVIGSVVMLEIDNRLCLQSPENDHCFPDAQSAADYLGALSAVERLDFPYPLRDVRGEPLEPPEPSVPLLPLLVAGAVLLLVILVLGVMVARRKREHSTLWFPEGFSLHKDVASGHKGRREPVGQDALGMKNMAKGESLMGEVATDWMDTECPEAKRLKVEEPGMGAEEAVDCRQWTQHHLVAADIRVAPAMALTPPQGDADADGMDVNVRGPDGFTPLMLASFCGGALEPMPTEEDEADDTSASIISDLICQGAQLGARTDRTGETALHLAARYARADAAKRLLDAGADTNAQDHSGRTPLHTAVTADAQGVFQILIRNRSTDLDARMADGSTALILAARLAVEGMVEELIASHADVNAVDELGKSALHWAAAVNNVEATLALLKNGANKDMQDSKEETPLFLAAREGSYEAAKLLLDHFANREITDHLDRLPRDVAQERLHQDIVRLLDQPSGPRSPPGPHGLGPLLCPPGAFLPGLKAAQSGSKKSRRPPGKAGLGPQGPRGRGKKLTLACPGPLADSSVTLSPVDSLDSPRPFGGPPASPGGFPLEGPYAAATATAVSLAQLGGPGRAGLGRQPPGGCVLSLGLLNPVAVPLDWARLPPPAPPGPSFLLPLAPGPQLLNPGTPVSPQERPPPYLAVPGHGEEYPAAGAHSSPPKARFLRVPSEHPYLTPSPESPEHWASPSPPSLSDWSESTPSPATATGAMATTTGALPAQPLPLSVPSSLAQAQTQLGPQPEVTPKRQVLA

[10] = small-molecule microarray binders of probe aEGFR, primary screen, biochemical, biotinylated probe, 635/667 nm fluorescence (AID 1097); conditions: higher = more signal;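 also: probe is a biotinylated anti-EGFR antibody binding compounds printed on slides; score combines fluorescence near 667 nm and signal to noise of each spot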
[11] = test system: Plasmodium falciparum Sir2 (PF13_0152, Sir2A); test: pfSir2 binders on small-molecule microarrays, primary screen, biochemical, small-molecule microarray, 635 nm fluorescence (AID 1098); conditions: small-molecule microarray binding, fluorescence 635 nm; higher = more signal;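 also: score merges spot fluorescence intensity with its signal-to-noise ratio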
[12] = small-molecule microarray binders of probe aDKK1, primary screen, biochemical, biotinylated probe, 635/667 nm fluorescence (AID 1099); conditions: higher = more signal;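 also: score merges 667nm spot fluorescence with signal to noise across triplicate slides; reference of the scale not given here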
[13] = small-molecule microarray binders of probe aCHRDL2, primary screen, biochemical, biotinylated probe, 635/667 nm fluorescence (AID 1100); conditions: higher = more signal
[14] = splicing luciferase reporter signal modulators, primary screen, spliceosome inhibition project, cell-based, HEK293, splice +/- reporter (AID 1101); conditions: luminescence, 24 h, higher = more signal, called active from +8 up or from −8 down;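 also: HEK293 cells carrying a splicing-competent luciferase reporter gene; test concentration not given here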
[15] = molecular target: Fibroblast growth factor 10 (Homo sapiens) (UniProt O15520); test: FGF10 binders on small-molecule microarrays, primary screen, biochemical, small-molecule microarray, 635 nm fluorescence (AID 1102); conditions: FGF10 binding, fluorescence 635 nm, higher = more signal
Sequence of Fibroblast growth factor 10 (Homo sapiens) (O15520 whole entry, looked up): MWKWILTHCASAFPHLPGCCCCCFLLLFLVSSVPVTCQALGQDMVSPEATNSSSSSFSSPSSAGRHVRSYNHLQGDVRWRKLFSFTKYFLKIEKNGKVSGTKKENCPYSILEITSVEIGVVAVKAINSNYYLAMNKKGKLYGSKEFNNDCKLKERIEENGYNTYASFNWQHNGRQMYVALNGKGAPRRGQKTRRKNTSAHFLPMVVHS

[16] = test system: glycogen synthase kinase-3 (GSK3A per assay name; protocol says GSK3B); test: GSK3 binders on small-molecule microarrays, primary screen, biochemical, small-molecule microarray, 635 nm fluorescence, GSK3A (AID 1103); conditions: small-molecule microarray binding, fluorescence 635 nm; higher = more signal; also: the record names both GSK3A and GSK3B
[17] = molecular target: Epidermal growth factor receptor (Homo sapiens) (UniProt P00533); test: EGFR binders on small-molecule microarrays, primary screen, biochemical, small-molecule microarray, 635 nm fluorescence (AID 1104); conditions: EGFR binding, higher = more signal;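 also: score merges 667 nm emission intensity with spot signal to noise over triplicate slides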
Sequence of Epidermal growth factor receptor (Homo sapiens) (P00533 whole entry, looked up): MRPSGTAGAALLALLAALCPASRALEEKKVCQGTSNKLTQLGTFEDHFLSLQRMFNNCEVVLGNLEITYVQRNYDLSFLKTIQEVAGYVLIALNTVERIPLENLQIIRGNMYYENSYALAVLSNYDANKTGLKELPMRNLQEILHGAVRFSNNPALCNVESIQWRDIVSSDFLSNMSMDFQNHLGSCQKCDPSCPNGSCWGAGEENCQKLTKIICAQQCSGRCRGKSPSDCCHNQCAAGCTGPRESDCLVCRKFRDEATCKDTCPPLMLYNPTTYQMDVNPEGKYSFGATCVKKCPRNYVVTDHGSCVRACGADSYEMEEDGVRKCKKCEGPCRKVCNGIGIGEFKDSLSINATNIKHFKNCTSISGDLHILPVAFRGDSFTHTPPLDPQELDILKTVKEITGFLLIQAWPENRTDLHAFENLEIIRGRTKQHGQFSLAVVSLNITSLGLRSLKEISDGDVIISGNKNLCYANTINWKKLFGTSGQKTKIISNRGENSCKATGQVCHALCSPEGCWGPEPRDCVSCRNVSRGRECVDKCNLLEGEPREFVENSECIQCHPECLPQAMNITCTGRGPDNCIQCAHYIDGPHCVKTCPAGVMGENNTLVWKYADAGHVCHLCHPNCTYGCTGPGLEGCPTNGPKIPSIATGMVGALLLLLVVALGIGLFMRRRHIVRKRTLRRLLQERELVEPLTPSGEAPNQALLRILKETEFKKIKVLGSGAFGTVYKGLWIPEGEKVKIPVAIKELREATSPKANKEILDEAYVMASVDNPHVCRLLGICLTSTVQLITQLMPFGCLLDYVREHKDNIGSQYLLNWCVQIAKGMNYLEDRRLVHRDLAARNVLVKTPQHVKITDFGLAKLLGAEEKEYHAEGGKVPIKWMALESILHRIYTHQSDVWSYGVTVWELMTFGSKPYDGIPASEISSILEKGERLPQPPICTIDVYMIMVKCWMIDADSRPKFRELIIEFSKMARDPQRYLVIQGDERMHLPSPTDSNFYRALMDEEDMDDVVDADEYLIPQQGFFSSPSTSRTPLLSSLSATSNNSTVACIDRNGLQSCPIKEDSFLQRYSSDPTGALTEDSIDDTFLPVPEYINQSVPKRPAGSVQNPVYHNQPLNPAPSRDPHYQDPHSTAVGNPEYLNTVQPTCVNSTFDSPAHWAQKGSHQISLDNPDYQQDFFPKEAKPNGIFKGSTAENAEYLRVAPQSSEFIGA

[18] = molecular target: Follistatin-related protein 3 (Homo sapiens) (UniProt O95633); test: FSTL3 binders on small-molecule microarrays, primary screen, biochemical, small-molecule microarray, 635 nm fluorescence (AID 1105); conditions: FSTL3 binding, higher = more signal;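 also: score merges emission near 667 nm and signal to noise per printed spot across three slides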
Sequence of Follistatin-related protein 3 (Homo sapiens) (O95633 whole entry, looked up): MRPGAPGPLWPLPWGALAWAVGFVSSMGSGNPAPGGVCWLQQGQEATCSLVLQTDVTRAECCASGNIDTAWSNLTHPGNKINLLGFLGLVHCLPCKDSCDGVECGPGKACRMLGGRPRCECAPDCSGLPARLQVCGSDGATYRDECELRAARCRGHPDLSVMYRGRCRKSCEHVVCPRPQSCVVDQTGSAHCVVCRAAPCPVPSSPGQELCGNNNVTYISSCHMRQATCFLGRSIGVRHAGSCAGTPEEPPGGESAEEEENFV

[19] = molecular target: Dickkopf-related protein 1 (Homo sapiens) (UniProt O94907); test: DKK1 binders on small-molecule microarrays, primary screen, biochemical, small-molecule microarray, 635 nm fluorescence scan (AID 1106); conditions: DKK1 binding, higher = more signal;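 also: score merges emission near 667 nm with signal to noise over three replicate slides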
Sequence of Dickkopf-related protein 1 (Homo sapiens) (O94907 whole entry, looked up): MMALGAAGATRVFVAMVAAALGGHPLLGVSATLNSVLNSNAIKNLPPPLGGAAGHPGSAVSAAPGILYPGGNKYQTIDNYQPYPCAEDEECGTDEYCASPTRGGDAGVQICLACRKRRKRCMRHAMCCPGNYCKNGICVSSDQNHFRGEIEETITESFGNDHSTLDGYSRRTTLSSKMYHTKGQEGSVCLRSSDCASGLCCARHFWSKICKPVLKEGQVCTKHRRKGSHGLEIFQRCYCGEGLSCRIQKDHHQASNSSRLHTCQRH

[20] = test system: Inhibin beta A chain (activin A); test: INHBA (activin A) binders on microarrays, primary screen, biochemical, small-molecule microarray, 635 nm fluorescence scan (AID 1107); conditions: small-molecule microarray binding, higher = more signal;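 also: mouse activin A protein probed at 4.33 µg/mL on printed slides; score merges bound-protein fluorescence near 667 nm with spot signal-to-noise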

SMILES | composite z-score [1] | z-score [2] | z-score [3] | z-score [4] | composite z-score [5] | z-score [6] | composite z-score [7] | composite z-score [8] | composite z-score [9] | composite z-score [10] | composite z-score [11] | composite z-score [12] | composite z-score [13] | z-score [14] | composite z-score [15] | composite z-score [16] | composite z-score [17] | composite z-score [18] | composite z-score [19] | composite z-score [20]
Cc1ccc(N2C(=O)c3ccccc3[C@](C)(C(=O)NCCCN(C)C)[C@@H]2c2ccc(CO)cc2)nc1 | 0.409 | -0.903 (inactive) | -0.808 (inactive) | -1.51 (inactive) | 2.93 | -0.677 (inactive) | -0.0405 | -0.817 | -0.681 | -0.209 | 0.485 | -0.0971 | 0.451 | 0.055 (inactive) | -0.47 | -1.21 | -1.1 | -0.444 | -0.599 | 0.573
CC(=O)OCC1C2CC[C@H]3C(OCc4ccc(F)cc4C(F)(F)F)OC[C@]4(C)[C@H]3C2=C(CN4C(=O)OC(C)(C)C)[C@H](C)C1COC(C)=O (stereo not given in full) | -0.025 | 1.56 (inactive) | 2.04 (inactive) | 1.15 (inactive) | 1.35 | -1.36 (inactive) | 0.054 | 1.2 | -0.439 | -0.0512 | 0.547 | 0.547 | 1.06 | -0.329 (inactive) | 0.398 | -0.466 | -1.08 | -0.925 | -1.31 | 0.838
